What all share (assay): NCI-60 one-dose screen, 48 h (100 = growth as untreated, 0 = no growth, -100 = all killed)
One assay relates to SN12C renal. Particulars: 10 µM unless noted.
Another assay deals with UO-31 renal. Particulars: 10 µM unless noted.
The test system of a further assay is TK-10 renal. Particulars: 10 µM unless noted.
A further assay relates to ACHN renal. The settings on record: 10 µM unless noted.
The subject of a further assay is CAKI-1 renal. The settings on record: 10 µM unless noted.
Another assay has as its system A498 renal. Particulars: 10 µM unless noted.
For the next assay, the system named is CCRF-CEM leukemia. Particulars: 10 µM unless noted.
Another assay concerns MOLT-4 leukemia. The settings on record: 10 µM unless noted.
The next assay concerns SR leukemia. The settings on record: 10 µM unless noted.
The subject of another assay is RPMI-8226 leukemia. Particulars: 10 µM unless noted.
A further assay relates to OVCAR-8 ovarian. The settings on record: 10 µM unless noted.
The next assay relates to OVCAR-5 ovarian. Particulars: 10 µM unless noted.
In another assay the test system is OVCAR-4 ovarian. Particulars: 10 µM unless noted.
The subject of a further assay is SK-OV-3 ovarian. The settings on record: 10 µM unless noted.
Another assay deals with IGROV1 ovarian. The settings on record: 10 µM unless noted.
A further assay concerns OVCAR-3 ovarian. The settings on record: 10 µM unless noted.
The test system of another assay is HS 578T breast. Particulars: 10 µM.
In the next assay the test system is NCI/ADR-RES ovarian. The settings on record: 10 µM unless noted.

Each structure is given as a SMILES string. The panel holds about 83,000 compounds, 20% with a hit somewhere; the sample as a whole holds those more often.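 Interpretation: 100, growth as untreated; towards 0, rising growth inhibition; 0, no net growth; 0 to -100, cell death. Compounds scoring below 10 were considered active.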 A number with no mark means an inactive call. Calls of active or inactive are those of the source.

`Cc1cc(C)c2c(n1)sc1c(Nc3ccc(OCc4ccccc4)cc3)ncnc12`: the growth was 101% in the assay with SN12C renal; 85.1% in the assay with UO-31 renal; 92.4% with TK-10 renal; 106% in the assay with ACHN renal; 97.5% in the assay on CAKI-1 renal; 78.3% with A498 renal. Further, the growth with CCRF-CEM leukemia is 86.6%; with MOLT-4 leukemia, 101%; with SR leukemia, 95.5%; in the assay on RPMI-8226 leukemia, 95.1%; with OVCAR-8 ovarian it was 104%; with OVCAR-5 ovarian it was 109%. The growth with OVCAR-4 ovarian is 107%; with SK-OV-3 ovarian it was 106%; with IGROV1 ovarian, 97.5%; with OVCAR-3 ovarian it was 100%; with HS 578T breast it was 108%; with NCI/ADR-RES ovarian, 100%.

For the compound `COc1ccc(C2=NN(C=O)C(c3ccc(OS(=O)(=O)c4ccc(C)cc4)c(OC)c3)C2)cc1` (stereo not drawn), the growth in the assay on SN12C renal is 76.9%; in the assay on UO-31 renal it was 53.9%; in the assay on TK-10 renal, 73.2%; in the assay with ACHN renal, 69.1%; in the assay on CAKI-1 renal, 52.7%; with A498 renal it was 39.6%. Further, the growth with CCRF-CEM leukemia was 37.9%; with MOLT-4 leukemia it was 40.7%; in the assay on SR leukemia it was 23.5%; in the assay on RPMI-8226 leukemia, 40.3%; with OVCAR-8 ovarian, 59.6%; with OVCAR-5 ovarian, 89.9%. Moreover, the growth is 40.5% in the assay on OVCAR-4 ovarian; 84.3% in the assay with SK-OV-3 ovarian; 79.1% with IGROV1 ovarian; 60.8% in the assay on OVCAR-3 ovarian; 60.1% with HS 578T breast.

Take `Cc1cc(C)c(C#N)c(SCC(=O)c2sc3c(C#N)c(C)cc(C)[n+]3c2[O-])n1`: the growth was 31.4% with SN12C renal; 45.5% in the assay on UO-31 renal; 35.3% with TK-10 renal; 31% in the assay on ACHN renal; -6.91% (active) in the assay on CAKI-1 renal; -6.21% (active) in the assay on A498 renal. Besides, the growth in the assay on CCRF-CEM leukemia is 9.64% (active); with MOLT-4 leukemia it was 2.71% (active); in the assay on SR leukemia it was 5.47% (active); with RPMI-8226 leukemia it was 43.1%; in the assay with OVCAR-8 ovarian, 20.4%; in the assay on OVCAR-5 ovarian, 41.6%. In addition, the growth in the assay on OVCAR-4 ovarian was 66.9%; with SK-OV-3 ovarian it was 14.7%; with IGROV1 ovarian, 9.29% (active); in the assay with OVCAR-3 ovarian it was -15.9% (active); with NCI/ADR-RES ovarian, 12%.

With `O=Cc1ccc2nc(C(Cl)(Cl)Cl)ccc2c1`, the growth with SN12C renal was 104%; in the assay with UO-31 renal it was 81.8%; in the assay with TK-10 renal it was 101%; in the assay on ACHN renal, 101%; with CAKI-1 renal, 99.7%; in the assay with A498 renal, 93.6%. Besides, the growth with CCRF-CEM leukemia is 91.9%; in the assay with MOLT-4 leukemia, 98.4%; in the assay on SR leukemia, 93.2%; in the assay with RPMI-8226 leukemia, 93.7%; in the assay with OVCAR-8 ovarian it was 107%; in the assay with OVCAR-5 ovarian, 108%. Besides, the growth in the assay on OVCAR-4 ovarian is 110%; in the assay with SK-OV-3 ovarian, 90.5%; with IGROV1 ovarian it was 93.1%; in the assay with OVCAR-3 ovarian, 103%; in the assay with HS 578T breast, 102%; in the assay on NCI/ADR-RES ovarian, 105%.

For the compound `Nc1nonc1-c1nc2ccccc2n1Cc1ccc(F)cc1`, the growth in the assay on SN12C renal was 62.4%; in the assay with UO-31 renal, 42.9%; in the assay on TK-10 renal, 55.9%; with ACHN renal it was 68.1%; with CAKI-1 renal, 35.9%; in the assay with A498 renal, 42.1%. In addition, the growth in the assay with CCRF-CEM leukemia was 54.2%; with MOLT-4 leukemia, 30%; in the assay on SR leukemia, 22.3%; in the assay on RPMI-8226 leukemia, 64.4%; in the assay with OVCAR-8 ovarian it was 76.7%; in the assay on OVCAR-5 ovarian, 80.4%. For the same compound, the growth in the assay on OVCAR-4 ovarian is 66.9%; with SK-OV-3 ovarian, 54.4%; in the assay on IGROV1 ovarian, 48.7%; in the assay with OVCAR-3 ovarian, 48.5%; in the assay on HS 578T breast, 53.6%; in the assay on NCI/ADR-RES ovarian, 36.8%.

For the compound `Cc1nc2ccc(Nc3nc(Cl)nc(N4CCOCC4)n3)cc2n1Cc1ccccc1`, the growth is 78.2% in the assay with SN12C renal; 73.8% with UO-31 renal; 44.7% with TK-10 renal; 79.4% in the assay with ACHN renal; 104% with CAKI-1 renal; 91.7% in the assay with A498 renal. The growth in the assay with CCRF-CEM leukemia is 45.7%; with MOLT-4 leukemia, 25.8%; in the assay on SR leukemia, 18.5%; in the assay on RPMI-8226 leukemia, 74.4%; in the assay on OVCAR-8 ovarian, 44%; with OVCAR-5 ovarian, 104%. The growth in the assay with OVCAR-4 ovarian was 126%; with SK-OV-3 ovarian, 93.7%; in the assay on IGROV1 ovarian, -1.16% (active); with OVCAR-3 ovarian, 98.4%; in the assay on HS 578T breast it was 81.4%.

Consider `NC(N)=N/N=C/c1ccccc1`, for which the growth is 103% in the assay with SN12C renal; 88.3% with UO-31 renal; 93.5% in the assay with TK-10 renal; 106% in the assay on ACHN renal; 86.9% with CAKI-1 renal; 97.7% in the assay on A498 renal. Moreover, the growth in the assay on CCRF-CEM leukemia is 84.8%; in the assay on MOLT-4 leukemia, 95%; with SR leukemia, 96%; in the assay on RPMI-8226 leukemia it was 89.1%; in the assay with OVCAR-8 ovarian it was 99.5%; in the assay with OVCAR-5 ovarian it was 93.2%. Further, the growth was 101% in the assay on OVCAR-4 ovarian; 101% in the assay with SK-OV-3 ovarian; 108% in the assay on IGROV1 ovarian; 99.5% with OVCAR-3 ovarian; 101% with HS 578T breast; 104% in the assay on NCI/ADR-RES ovarian.

Take `Nc1nc(N)c2c(n1)NC(c1sc(Cl)nc1Cl)CC(c1ccccc1)=N2` (stereo not drawn): the growth is 48.7% with SN12C renal; 46.6% with UO-31 renal; 70.8% in the assay on TK-10 renal; 61.5% in the assay on ACHN renal; 44.8% with CAKI-1 renal; 19.7% with A498 renal. For the same compound, the growth in the assay on CCRF-CEM leukemia was 38.9%; in the assay with MOLT-4 leukemia, 26%; with SR leukemia it was 19.9%; in the assay with RPMI-8226 leukemia it was 45.3%; with OVCAR-8 ovarian, 60.7%; in the assay with OVCAR-5 ovarian it was 76.7%. For the same compound, the growth was 94% in the assay with OVCAR-4 ovarian; 74% in the assay on SK-OV-3 ovarian; 50.5% with IGROV1 ovarian; 40.4% in the assay with OVCAR-3 ovarian; 48.1% with HS 578T breast.

With `Cc1cc(C)c2c(NC(=O)Nc3ccc(Cl)c(Cl)c3)n[nH]c2n1`, the growth with SN12C renal is 103%; in the assay with UO-31 renal it was 90.2%; in the assay with TK-10 renal, 112%; with ACHN renal, 109%; in the assay with CAKI-1 renal, 91.6%; in the assay with A498 renal it was 101%. Also, the growth is 102% in the assay on CCRF-CEM leukemia; 98.3% in the assay on MOLT-4 leukemia; 96.6% in the assay with SR leukemia; 100% in the assay with RPMI-8226 leukemia; 110% in the assay with OVCAR-8 ovarian; 101% in the assay with OVCAR-5 ovarian. The growth in the assay with OVCAR-4 ovarian was 93.2%; in the assay on SK-OV-3 ovarian it was 100%; in the assay on IGROV1 ovarian it was 111%; with OVCAR-3 ovarian, 113%; in the assay on HS 578T breast it was 114%; in the assay with NCI/ADR-RES ovarian, 102%.

The values above are taken from PubChem BioAssay (NCI).
